Reference: ChEMBL document CHEMBL1157539, “Thousands of chemical starting points for antimalarial lead identification” (Nature, 2010)

How the values were obtained:
Assay type in all cases: functional
Plasmodium falciparum [1] = assay: GSK_TCMDC: Inhibition of Plasmodium falciparum 3D7 in whole red blood cells, using parasite LDH activity as an index of growth. Test compounds present at 2uM
Plasmodium falciparum [2] = assay: GSK_TCMDC: Inhibition of Plasmodium falciparum Dd2 in whole red blood cells, using parasite LDH activity as an index of growth. Test compounds present at 2uM
HepG2 = assay: GSK_TCMDC: Percent inhibition of human HepG2 cell line. Test compounds present at 10uM.

Row | SMILES | Inhibition (Plasmodium falciparum [1]) [%] | Inhibition (Plasmodium falciparum [2]) [%] | Inhibition (HepG2) [%]
1 | O=C(O)C(=O)O.c1ccc(C2CCC(N3CCC(N4CCCC4)CC3)CC2)cc1 (stereo not drawn) | 100 | 46 | 9
2 | CCCc1cn2c3c(cc(C(=O)N[C@@H](Cc4ccccc4)[C@H](O)CNC4CCCCC4)cc13)N(CC)S(=O)(=O)CC2.O=CO | 98 | 98 | 2
3 | Cc1ccc(NC(=O)c2cccc(CN3CCCN(Cc4cccc(O)c4)CC3)c2)cc1C.O=C(O)C(F)(F)F | 95 | 31 | 19
4 | O=c1cc(NCCCNCc2cccc3c2OC(F)(F)O3)[nH]c2ccccc12 | 88 | 15 | 4
5 | C=CCNS(=O)(=O)c1ccc(NC(=O)C(C)Oc2ccc([N+](=O)[O-])cc2)cc1 (stereo not drawn) | 100 | 100 | 14
6 | CCc1ccccc1NC(=O)CN1CCN(c2ncnc3scc(-c4ccc(F)cc4)c23)CC1 | 83 | 62 | 6
7 | COc1cccc(C2CCN(CCN3CCC(NC(=O)c4ccc(-c5ccc(C(F)(F)F)cc5)cc4)CC3)CC2)c1 | 99 | 99 | 46
8 | CC(C)(C)c1cc(C(=O)N2CCN(c3ncccc3C(F)(F)F)CC2)n(Cc2ccccc2)n1 | 100 | 99 | 0
9 | COc1c(C2CCN(CCCCNC(=O)c3ccc(-c4ccc(Cl)cc4)c(O)c3)CC2)ccc2c1CCCC2 | 100 | 99 | 91
10 | O=C(Nc1cccc(-c2ccc(CN3CCCC3)cc2)c1)c1cccc(Cl)c1.O=C(O)C(F)(F)F | 100 | 61 | 32
11 | Cc1cc(=NN=Cc2ccc(Cl)cc2)c2ccccc2[nH]1 | 100 | 87 | 5
12 | COc1cccc2c(N/N=C/c3ccccc3[N+](=O)[O-])cc(C)nc12 | 99 | 32 | 0
13 | COc1ccc(NC(=O)C2CCN(CCCCCNC(=O)/C=C/c3ccc(Cl)c(Cl)c3)CC2)cc1 | 98 | 0 | 26
14 | CCCCNCc1ccc(-c2nc(CN(CCCn3ccnc3)C(=O)NC3CC3c3ccccc3)cs2)cc1.O=C(O)C(F)(F)F (stereo not drawn) | 100 | 34 | 21
15 | O=C(C=Cc1ccc(Cl)c(Cl)c1)NCCCCCN1CCC(CCCNC(=O)c2sc3ccccc3c2Cl)CC1 | 93 | 40 | 99
16 | CCOc1ccc(-c2nc(NC(=O)CS(=O)(=O)c3ccccc3)sc2C)cc1 | 100 | 59 | 6
17 | Cc1cccc2nc(-c3ccc(-c4cccc(NC(=O)C(=O)c5cccn5C)c4)cc3)[nH]c12 | 98 | 17 | 30
18 | CC(C)c1ncc(-c2ccncc2)c(C2CCC(CNC(=O)c3cccnc3)CC2)n1 (stereo not drawn) | 89 | 88 | 0
19 | CC(C)c1ccc(NS(=O)(=O)c2cccc(C(=O)NC3CCN(CC4CCCCC4)CC3)c2)cc1.O=C(O)C(F)(F)F | 93 | 69 | 71
20 | CC(C)(Oc1ccc(Cl)cc1)C(=O)NCCC1CCN(CCCCCNC(=O)/C=C/c2ccc(Cl)c(Cl)c2)CC1 | 87 | 37 | 73
21 | CC1(C)N=C(N)N=C(N)N1c1ccc(Br)cc1.Cl | 94 | 4 | 52
22 | Cc1ccnc(-n2c(C)cc(C=C3SC(=Nc4ccccc4)N(Cc4ccco4)C3=O)c2C)c1 | 99 | 98 | 0
23 | O=C(NCc1ccc(Cl)c(Cl)c1)c1cc(CNC2CCNCC2)ccc1O | 82 | 2 | 2

Row | SMILES | Inhibition (Plasmodium falciparum [1]) [%] | Inhibition (Plasmodium falciparum [2]) [%] | Inhibition (HepG2) [%]
24 | CC(O)C(=O)O.COc1cc(Cc2cnc(N)nc2N)c2c(c1OC)OC(C)(C)C=C2 | 93 | 2 | 7
25 | Br.CC1(C)NC(N)=NC(=N)N1OCCCOc1ccccc1Cl | 96 | 94 | 64
26 | COc1ccc2[nH]c(C)cc(=NN=Cc3ccc(Cl)cc3)c2c1 | 100 | 100 | 2
27 | Cc1ccccc1-c1cc(=O)c2cc(NC(=O)c3cccs3)ccc2o1 | 96 | 95 | 22
28 | CC(C)C1=C[C@H]2C[C@]3(C4OCCO4)[C@@H]4CC[C@@H](C)[C@H]4C[C@@]2(COCc2cccc(C#N)c2)[C@]13C(=O)OC(c1ccccc1)c1ccccc1 | 88 | 92 | 0
29 | Cc1c(CNCCCNc2cc(=O)c3ccccc3[nH]2)sc(C(F)=C(F)F)c1Br.Cl | 94 | 18 | 7
30 | COc1ccccc1NC(=O)Nc1ccc(-c2ccc(-c3nc4cccc(C)c4[nH]3)s2)cc1 | 100 | 99 | 71
31 | O=C(NC1CC1)c1ccc(N2CCC(Cc3ccccc3)CC2)c([N+](=O)[O-])c1 | 96 | 83 | 12
32 | O=S(=O)(Nc1ccc(CCN2CCCCC2CCN2CCCC2)cc1)c1cccc2cccnc12 (stereo not drawn) | 100 | 0 | 20
33 | Cc1cc(N2CCCC2)nc(Nc2ccc(NC(=O)C(C)C)cc2)n1 | 97 | 36 | 40
34 | CCCN(CC1CC1)c1ncc(-c2cccc(CNCc3ccccc3O)c2)cn1 | 97 | 98 | 15
35 | CC(C)[C@H](NC(=O)c1ccc(O)c(-c2cccc(C(F)(F)F)c2)c1)C(=O)NC1CCCc2ccccc21 (stereo partly drawn) | 82 | 25 | 2
36 | CCNc1cc(C(=O)N[C@@H](Cc2ccccc2)[C@H](O)CNCc2cccc(OC)c2C)cc(N2CCCCS2(=O)=O)c1.O=CO | 97 | 98 | 8
37 | Cc1cccc2nc(-c3cccc(-c4cccc(CNC(C)C)c4)c3)[nH]c12.O=C(O)C(F)(F)F | 100 | 98 | 29
38 | CCOc1ccc(N2CCN(CCCCNC(=O)c3ccc(NC(=O)c4ccc(Cl)cc4)cc3)CC2)c(OCC)c1 | 100 | 65 | 36
39 | CC(=O)Nc1cccc(C(=O)Nc2cccc(-c3cccc(-c4nc5ccccc5[nH]4)c3)c2)c1 | 100 | 66 | 41
40 | CC(C)N1CCN(C(=O)c2ccc(CNCCCN3CCN(c4cccc(Cl)c4Cl)CC3)s2)CC1.Cl | 100 | 44 | 51
41 | CC1=C(C(=O)Nc2ccccc2)C(c2ccc([N+](=O)[O-])cc2)n2ncc(C(=O)Nc3ccccc3)c2N1 (stereo not drawn) | 86 | 68 | 9
42 | Cc1sc2ccc(Cl)cc2c1S(=O)(=O)Nc1ccc2nccc(N3CC(C)NC(C)C3)c2c1.Cl (stereo not drawn) | 100 | 100 | 17
43 | CC(C)(C)C(=O)Nc1ccc(C(=O)Nc2cccc(-c3nc4ccccc4[nH]3)c2)cc1 | 96 | 62 | 56
44 | COC(=O)c1ccc(C2OC3(C(=O)c4ccccc4C3=O)C(OC)=C2Cl)cc1C(C)=O (stereo not drawn) | 99 | 85 | 0
45 | COc1ccc2ccccc2c1C=NNc1ccnc2cc(Cl)ccc12 | 100 | 94 | 20
46 | Cc1cc(C)c(NC(=O)N2CCCN(CCCCCNC(=O)/C=C/c3ccc(Cl)c(Cl)c3)CC2)c(C)c1 | 91 | 0 | 12
